Compound activity (PubChem BioAssay)
A selection: hits, their analogues and other compounds. The true share with any hit is near 8.1%.
Gal4-VP16 FLuc: counter-screen for ROR gamma inhibitors: Gal4-VP16 reporter | AID 2546 | Potency, µM (doses to about 53.6 µM), most hits filed as inhibitors | Drosophila S2 Gal4-VP16 UAS-luciferase, luminescence, 20 h | 310,000 compounds, 3.5% hits;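 also: Gal4-VP16 expression switched on by copper sulfate through the metallothionein promoter; nearly all actives have a fitted effect of over 50% in size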
Sfp PPTase inh: inhibitors of Bacillus subtilis Sfp phosphopantetheinyl transferase. Biochemical Sfp PPTase activity, qHTS. Potency, µM, most hits filed as inhibitors. 310,000 compounds, 3.5% hits;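 also: the enzyme is Sfp with the accession as filed and its product quenches rhodamine fluorescence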
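Step 1, compound plus 15 nM Sfp-PPTase, 15 min, room temperature. Step 2, add rhodamine-CoA (5 uM) and BHQ-2-YbbR (12.5 uM). Step 3, read 525/598 nm fluorescence at 0 and 30 min.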
PINK1 expr mod: modulators of PINK1 expression; PINK1 immunofluorescence, high-content cytometry, 24 h; Potency, µM (highest dose often 76.6 µM), most hits filed as activators; 410,000 compounds, 0.2% hits; active = well fitted activation curve with a large enough effect; inconclusive = small, poorly fitted or top-dose-only effect; cell line not stated here; also: nearly all actives have a fitted effect of over 65% in size
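Fluorescence from anti-PINK1 antibody, together with nuclear and cell stains, was scanned on a laser-scanning cytometer. Before staining, stable-line cells were incubated 24 hours with compounds at 5 concentrations; primary antibody 12 h at 10 degrees C.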
ClpP mod: qHTS Assay for Activators of ClpP. Potency, µM (series often up to 57.5 µM). purified B. subtilis ClpP, FRET peptide cleavage, 20 min. ATP-dependent Clp protease proteolytic subunit (Bacillus subtilis (strain 168)), P80244. 340,000 compounds, 1.9% hits; active = well fitted falling curve with a large enough effect; inconclusive = small, poorly fitted or top-dose-only effect; inactive = no such curve, though single readings can be large or run the other way; also: the source files actives as falling curves though it sought activators and does not explain the sign; nearly all actives have a fitted effect of over 65% in size
Target sequence (P80244 whole entry, looked up): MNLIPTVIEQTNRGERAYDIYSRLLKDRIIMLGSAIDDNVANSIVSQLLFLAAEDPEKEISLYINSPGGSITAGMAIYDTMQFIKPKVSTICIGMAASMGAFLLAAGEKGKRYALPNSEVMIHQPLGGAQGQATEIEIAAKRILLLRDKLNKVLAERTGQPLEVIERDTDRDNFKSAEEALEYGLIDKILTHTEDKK
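Purified B. subtilis ClpP, 10 microg/mL final in Tris/HCl pH8 with KCl, BSA, glycerol and Tween-20, cleaved an Abz/nitrotyrosine-quenched decapeptide. Fluorescence (ex 320, em 430) was read at 0 and 20 min at room temperature. Delta was normalized to 5.8 microM ADEP and DMSO/no-enzyme controls.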
RORg inh: inhibitors of mouse ROR gamma transcriptional activity; 310,000 compounds, 5.4% hits; Drosophila S2 Gal4-RORgamma UAS-luciferase reporter, 20 h; P51450; Potency, µM (highest dose often 53.6 µM), most hits filed as inhibitors; AID 2551; also: nearly all actives have a fitted effect of over 60% in size
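Stable Schneider cell line, Gal4 DNA-binding domain fused to ROR gamma, UAS-luciferase. Cmpd 1 hr RT → CuSO4 700 uM final → 20 hr RT → luciferase reagent 10 min → luminescence.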
Epigenetic reg: regulators of epigenetic silencing causing reporter derepression in mouse cells | 280,000 compounds, 0.2% hits | Potency, µM (doses to about 53.9 µM), hits mostly activators | murine LDR cells, GFP reporter derepression, 30 h | AID 1865; also: nearly all actives have a fitted effect of over 60% in size
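GFP-positive cell count by laser-scanning cytometry (objects 20–120 um) after 30 h, 37 C compound exposure of murine LDR cells; reporter is CMV-GFP integrated at a silenced locus, inducible by HDAC or DNMT inhibitors.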
Of the large screens only hits and unclear results are named; the others gave an inactive call. Unless noted, calls follow the shape of the dose curve; as a rule, active = well fitted curve in the direction sought with a large enough effect; inconclusive = small, poorly fitted or top-dose-only effect, or another doubt; inactive = no such curve, though single readings can be large; an effect the other way counts as inactive or inconclusive.

Cc1ccc(-c2noc(-c3cccnc3N(C)Cc3ccc(Cl)cc3)n2)cc1	none (no result: Gal4-VP16 FLuc, Sfp PPTase inh, RORg inh)
S=C(NCC1CCCO1)NC12CC3CC(CC(C3)C1)C2 (stereo unspecified)	Gal4-VP16 FLuc 5µM, RORg inh 0.63µM (no result: ClpP mod)
O=C(/C=C/c1ccccc1)NC(=S)NNC(=O)c1cccnc1	Gal4-VP16 FLuc inconclusive, RORg inh 10µM
O=c1ccc2c(o1)/C(=C/C=C(Cl)Cl)CCC2	Sfp PPTase inh 40µM, ClpP mod inconclusive, RORg inh inconclusive
CC(C)CC1OCCC=CC1C (stereo unspecified)	none (no result: PINK1 expr mod, ClpP mod)
CCCCCSc1nnc2c(n1)OC(c1ccc(C)s1)N(C(C)=O)c1ccccc1-2 (stereo unspecified)	none (no result: Gal4-VP16 FLuc, Sfp PPTase inh, RORg inh)
COc1ccc(N2CCN(CCCNC(=O)c3ccc4nc(Cc5ccccc5)oc4c3)CC2)cc1	none (no result: Gal4-VP16 FLuc, Sfp PPTase inh, RORg inh)
CCSc1nnc(-c2cccnc2)n1Cc1ccco1	Sfp PPTase inh 39.8µM
COc1ccc(-c2nnc3n2N=C(c2ccccc2OC)CS3)cc1	RORg inh inconclusive (no result: PINK1 expr mod, ClpP mod, Epigenetic reg)
CCOC(=O)C(CC)/C(C)=N/NC(=O)c1ccc([N+](=O)[O-])cc1 (stereo unspecified)	Gal4-VP16 FLuc inconclusive, RORg inh 13µM
Cc1ccc(-n2cc(CNCCN3CCOC3=O)c(-c3ccc(F)cc3)n2)cc1	Sfp PPTase inh inconclusive
COC(=O)CC1C(=O)NCCN1C(=O)CN1Cc2ccccc2OC(c2ccccc2)C1 (stereo unspecified)	none (no result: Gal4-VP16 FLuc, Sfp PPTase inh, ClpP mod, RORg inh, Epigenetic reg)
Cc1ccc(-c2nc3ccccc3c(=O)o2)cc1	none (no result: Epigenetic reg)
COc1cccc(-c2c(C(=O)N/N=C/c3ccc(C)o3)nnn2-c2nonc2N)c1	Gal4-VP16 FLuc inconclusive, RORg inh 10µM (no result: Epigenetic reg)
CC(CCc1ccccn1)C(=O)C(C)CCc1ccccn1 (stereo unspecified)	none (no result: Gal4-VP16 FLuc, Sfp PPTase inh, RORg inh, Epigenetic reg)
CC1(C)CC(=O)C2=C(C1)N(CCN1CCOCC1)C1=C(C(=O)CC(C)(C)C1)C2c1cccc(F)c1	ClpP mod 28µM
CCC(C)NS(=O)(=O)c1ccc(N2CCCCS2(=O)=O)cc1 (stereo unspecified)	none (no result: Gal4-VP16 FLuc, Sfp PPTase inh, RORg inh)
CC(C)c1nc(N2CCOCC2)c(C#N)c2c1CCCC2	ClpP mod 32µM, RORg inh inconclusive
OCC1OC([S-])[C@H](O)C(O)C1O.[Au+] (stereo partly specified)	Gal4-VP16 FLuc 6.3µM, Sfp PPTase inh 2.2µM (no result: PINK1 expr mod, ClpP mod)
COc1ccc2c(c1)C(=O)[C@H](OC(=O)NCc1ccco1)[C@@H](c1ccc(OC)c(Br)c1)O2	none (no result: PINK1 expr mod, ClpP mod)
C=C1C=C(C)n2ncc(C(=O)Nc3ccc(NC(C)=O)c(Cl)c3)c2N1	none (no result: Gal4-VP16 FLuc, Sfp PPTase inh, RORg inh, Epigenetic reg)
CCOC(=O)c1ccc(-n2c(-c3ccc(C)cc3)c(C)n3c4c(=O)n(C)c(=O)n(C)c4nc23)cc1	none (no result: Gal4-VP16 FLuc, Sfp PPTase inh, RORg inh)
CN(CCO)C(=O)c1cn(C2CCCN(Cc3cc4ccccc4s3)C2)nn1 (stereo unspecified)	none (no result: Gal4-VP16 FLuc, Sfp PPTase inh, ClpP mod, RORg inh, Epigenetic reg)
Cc1nc(SCc2nc3ccc(C(F)(F)F)cc3[nH]2)c2oc3ccccc3c2n1	PINK1 expr mod 16µM (no result: Gal4-VP16 FLuc, Sfp PPTase inh, ClpP mod, RORg inh, Epigenetic reg)
CN1Cc2sc(NC(=S)NC(=O)c3ccccc3)c(C#N)c2CC1(C)C	Gal4-VP16 FLuc inconclusive, Sfp PPTase inh 32µM, RORg inh 3.2µM, Epigenetic reg inconclusive (no result: ClpP mod)
Cc1c(C(=O)NC(C)(C)CO)sc2ncnc(NCCN(C)C)c12	none (no result: Gal4-VP16 FLuc, Sfp PPTase inh, ClpP mod, RORg inh, Epigenetic reg)
COc1ccc(-c2ccc([C@H]3[C@H]4C=CC[C@@H](C)[C@@H]4C(=O)N3Cc3ccccc3)c(F)c2)cc1OC	Sfp PPTase inh 22µM, RORg inh inconclusive
Oc1ccc(N=Nc2ccc(Br)cc2)c(O)c1	Gal4-VP16 FLuc inconclusive, RORg inh inconclusive
COC(=O)[C@@H]1CCCN1Cc1ccc2c(c1)CN(Cc1coc3ccc(C)cc3c1=O)CCO2	none (no result: Gal4-VP16 FLuc, Sfp PPTase inh, ClpP mod, RORg inh, Epigenetic reg)
O=C1NC(=Nc2ccccc2)SC1Cc1ccccc1 (stereo unspecified)	none (no result: ClpP mod)
COc1ccc([C@]23Cc4cc(OC)c(OC)cc4C(O2)C2=C(CCCC2=O)O3)cc1	none (no result: PINK1 expr mod, ClpP mod, Epigenetic reg)
CC(=O)Oc1ccc(C2OC(=O)c3ccccc3N2C(C)=O)cc1 (stereo unspecified)	ClpP mod 25µM
COc1ccc(C(=S)Nc2ccc(C)cc2)cc1	Sfp PPTase inh 31.6µM, RORg inh 12.6µM
Cc1ccc(C)c(N/C(N)=N/c2nc(C)cc(C)n2)c1	ClpP mod 32µM
CCCCn1c(-c2csc(CCC)c2)n[nH]c1=S	Sfp PPTase inh inconclusive (no result: ClpP mod)
O=C(NC12CC3CC(CC(C3)C1)C2)c1ccccc1O	Gal4-VP16 FLuc inconclusive, ClpP mod 28µM
CCOC(=O)c1c(S(=O)(=O)N2CCCC(C(=O)Nc3cccc(CC)c3)C2)c(C)n(CC)c1C (stereo unspecified)	none (no result: Gal4-VP16 FLuc, Sfp PPTase inh, RORg inh)
COc1ccc(-c2ccc([C@H]3[C@H]4C=CC[C@@H](C)[C@@H]4C(=O)N3Cc3ccccc3)c(F)c2)cc1	ClpP mod 20µM
